Our source for the Potency and activity, negative = inhibition values is PubChem BioAssay (Tox21).

Inconclusive results are not listed. Entries that show only a call come without a potency. A number with no mark means an inactive call. The source made the active and inactive calls. Calls come from the whole dose curve.
Potency is the fitted concentration of half-maximal effect.

The assay deals with Muscarinic acetylcholine receptor M1 (Homo sapiens) (UniProt P11229). In words: Cholinergic receptor muscarinic 1 (CHRM1) small molecule antagonists, cell-based qHTS assay (AID 1963588). Note: nearly all actives have a fitted effect of over 40% in size. As to conditions: CHRM1-CHO antagonist mode, calcium flux fluorescence; series mostly up to 61.5 µM. From the text: National Center for Advancing Translational Sciences [NCATS]
Sequence of Muscarinic acetylcholine receptor M1 (Homo sapiens) (P11229 whole entry, looked up): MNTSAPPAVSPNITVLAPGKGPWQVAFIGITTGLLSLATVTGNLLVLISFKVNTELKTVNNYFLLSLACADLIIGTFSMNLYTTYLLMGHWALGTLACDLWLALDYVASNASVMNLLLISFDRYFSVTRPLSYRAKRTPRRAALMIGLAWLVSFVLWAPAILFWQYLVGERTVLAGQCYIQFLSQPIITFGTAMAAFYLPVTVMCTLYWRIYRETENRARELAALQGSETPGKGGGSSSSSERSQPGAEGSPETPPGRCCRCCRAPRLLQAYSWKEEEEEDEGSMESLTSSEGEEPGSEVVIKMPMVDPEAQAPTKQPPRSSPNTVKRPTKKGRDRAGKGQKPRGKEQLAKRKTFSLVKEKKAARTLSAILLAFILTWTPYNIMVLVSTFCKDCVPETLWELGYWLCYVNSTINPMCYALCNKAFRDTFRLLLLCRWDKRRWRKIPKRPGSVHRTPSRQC
Division of Preclinical Innovation [DPI]
U.S. Environmental Protection Agency [EPA]
National Institutes of Environmental Health Sciences [NIEHS]
National Toxicology Program [NTP]
U.S. Food and Drug Administration [FDA]
The CHRM1 is a muscarinic receptor. This receptor plays a crucial role in learning and memory processes and has long been identified as a promising therapeutic target for the improvement of cognitive decline in Alzheimer's disease (AD). The CHRM1-CHO cell line stably expressing human muscarinic acetylcholine receptor M1 (CHRM1) can be used for screening agonists and antagonists of interactions between CHRM1 and its ligands. The CHRM1-CHO Calcium Flux Assay is a homogeneous fluorescence-based assay for detecting the intracellular calcium level using FDSS kinetic plate reader system.
Tox21 Assay Protocol Summary:
CHRM1-CHO cells were dispensed at 1000 cells/3uL/well in 1536-well black-clear bottom plates using a Multidrop Dispenser. After the assay plates were incubated at a 37 C/5% CO2 incubator for 18 h, 3 uL of Dye Loading Buffer was transferred to the assay plate by a Flying Reagent Dispenser. The assay plates were incubated at 37 C for 1h. For antagonist mode, 23 nL of compounds dissolved in DMSO, positive controls or DMSO only was transferred to the assay plate by a pin tool. After 5 min incubation at room temperature, 1.5 uL of acetylcholine at 50nM was added to each well. The fluorescence intensity in the plates was measured using FDSS 7000EX kinetic plate reader for 3 min at 1 sec intervals. Each test compound was measured at 15 concentrations in three independent runs.
In general terms: In qHTS, concentration-response curves come from the screen itself.
Regarding `CC(C)(C)C1=CC(=O)C=C(C(C)(C)C)C1=O`, the Potency entry is “inactive”.

For the compound `CCOB(OCC)OCC`, the Potency entry was “inactive”.

Consider `CN(C)CCOCCO`, for which the Potency entry was “inactive”.

Consider `CCS(=O)(=O)c1ccc(OC)c(C(=O)OC)c1`, for which the Potency result is “inactive”.

Regarding `Cc1ccccn1`, the Potency result was “inactive”.

Consider `CC[N+](CC)(CC)CCOC(=O)C(C1CCCC1)C1CCCC1`, for which the Potency was 0.0016 µM (active).

In the case of `CC(=O)Nc1ccc(OC(=O)c2ccccc2OC(C)=O)cc1`, the Potency result was “inactive”.

For `O=C1Cc2ccccc2N1c1c(Cl)cccc1Cl`, the Potency entry was “inactive”.

Turning to `NC(CCC(=O)O)C(=O)O` (stereo not given), the Potency result was “inactive”.

`C[C@@H](N)C(=O)O`: the Potency result is “inactive”.

As to `Cc1ccccc1N=C(N)Nc1ccccc1C`, the Potency was 7.35 µM (active).

Consider `CCC(C)[O-].CCC(C)[O-].CCOC(=O)/C=C(/C)[O-].[Al+3]`, for which the Potency result is “inactive”.

Regarding `CCO[Si](CCC1CCC2OC2C1)(OCC)OCC` (stereo not given), the Potency result was “inactive”.

Regarding `O=c1[nH]sc2ccccc12`, the Potency entry was “inactive”.

In the case of `c1cc(N(CC2CO2)CC2CO2)ccc1OCC1CO1` (stereo not given), the Potency result was “inactive”.

As for `O=C(Nc1cccc([N+](=O)[O-])c1)c1cc2ccccc2cc1O`, the Potency result was “inactive”.

With `CCC(C)(CCC(C)C)C(=O)[O-].CCC(C)(CCC(C)C)C(=O)[O-].[Zn+2]` (stereo not given), the Potency result is “inactive”.

With `Nc1nc(-c2ccccc2)cs1`, the Potency entry is “inactive”.

With `Cc1ccc2c(Br)cc(Br)c(O)c2n1`, the Potency entry was “inactive”.

As for `NC(=O)c1ccccc1C(N)=O`, the Potency result was “inactive”.

Turning to `CC(CN(C)C)CN1c2ccccc2CCc2ccccc21` (stereo not given), the Potency result is “inactive”.

For `C=CCN1C[C@H](C(=O)N(CCCN(C)C)C(=O)NCC)C[C@@H]2c3cccc4[nH]cc(c34)C[C@H]21`, the Potency entry was “inactive”.

Turning to `S=C([S-])NCCNC(=S)[S-].S=C([S-])NCCNC(=S)[S-].[Mn+2].[Zn+2]`, the Potency entry is “inactive”.

As for `NNc1nc(-c2ccc(N)cc2)cs1`, the Potency result is “inactive”.

As for `COP(=O)(O)OP(=O)(O)OC`, the Potency entry is “inactive”.

As for `CC(CC=O)CCCC(C)(C)O` (stereo not given), the Potency entry is “inactive”.

`c1cc[c]([Bi]([c]2ccccc2)[c]2ccccc2)cc1`: the Potency result is “inactive”.

As for `C#C[C@]1(O)CC[C@H]2[C@@H]3CCc4cc(OC5CCCC5)ccc4[C@H]3CC[C@@]21C`, the Potency entry was “inactive”.

Regarding `O=C(O)COCCN1CCN(C(c2ccccc2)c2ccc(Cl)cc2)CC1` (stereo not given), the Potency result was “inactive”.

Regarding `N#CCCOCCOCCC#N`, the Potency entry is “inactive”.

Consider `CC(C)(C)C1CCCCC1=O` (stereo not given), for which the Potency entry was “inactive”.

As to `O=C1CCCCCN1SSN1CCCCCC1=O`, the Potency entry is “inactive”.

Turning to `CC(=O)OC(C(=O)c1ccccc1)c1ccccc1` (stereo not given), the Potency entry is “inactive”.

Regarding `C[C@@H]1C[C@H]2[C@@H]3CCC4=CC(=O)C=C[C@]4(C)[C@@]3(F)[C@@H](O)C[C@]2(C)[C@@]1(O)C(=O)COC(=O)c1ccncc1`, the Potency entry was “inactive”.

As for `O=[N+]([O-])C1(Br)COCOC1`, the Potency entry was “inactive”.

For `CN(C)[C@@H]1C(=O)C(C(N)=O)=C(O)[C@@]2(O)C(=O)C3=C(O)c4c(O)ccc(Cl)c4[C@@H](O)[C@H]3C[C@@H]12`, the Potency result was “inactive”.

As to `CC(CN)CC(C)(C)CCN` (stereo not given), the Potency was 10.8 µM (active).

In the case of `CCCCOC(=O)CCC(C)=O`, the Potency result is “inactive”.

Turning to `S=c1nccc[nH]1`, the Potency entry is “inactive”.

Take `N[C@@H](Cc1ccc(O)cc1)C(=O)O`: the activity, negative = inhibition was -1.5% [at 5.58 µM].
